Assay in all cases: DAPPL (digital affinity profiling via proximity ligation, sequencing); 10 mM Tris-HCl pH 7.5, 50 mM NaCl, 1 mM DTT, 4% glycerol, room temperature, 30 min; GST-TFs on glutathione beads, 16-mer random dsDNA library, 0.1% formaldehyde crosslink after washing; high values mean tight binding
For one assay, the target named is T1, FLI1 (Homo sapiens, UniProt Q01543 1-452).
T1 sequence: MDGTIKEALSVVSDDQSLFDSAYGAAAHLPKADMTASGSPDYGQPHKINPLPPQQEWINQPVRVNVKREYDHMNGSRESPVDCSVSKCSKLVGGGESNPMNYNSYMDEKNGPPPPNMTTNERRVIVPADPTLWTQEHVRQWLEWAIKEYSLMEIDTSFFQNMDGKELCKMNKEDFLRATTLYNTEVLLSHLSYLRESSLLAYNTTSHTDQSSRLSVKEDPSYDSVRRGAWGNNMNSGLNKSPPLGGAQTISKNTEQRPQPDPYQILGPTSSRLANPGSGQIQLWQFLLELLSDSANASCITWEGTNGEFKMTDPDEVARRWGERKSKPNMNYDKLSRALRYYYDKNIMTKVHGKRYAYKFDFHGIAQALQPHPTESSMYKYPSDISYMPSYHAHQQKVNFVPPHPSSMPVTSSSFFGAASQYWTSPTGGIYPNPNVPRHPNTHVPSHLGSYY
As to conditions: protein: recombinant; tags: N-terminal GST; dsDNA, one strand shown. In short, it runs like this:
(§1)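 Binding signal is defined as a hexamer's read frequency for one factor over its frequency for the tag-only sample. To obtain reads, GST-fused human transcription factors were expressed in yeast, captured on glutathione beads, barcoded with DNA and pooled with that sample. Pools met 200 nmole of a 16-mer random double-stranded DNA library in Tris/NaCl/DTT/glycerol buffer for 30 min at room temperature before washing, 0.1% formaldehyde crosslinking, proximity ligation (BsaI/T4 ligase, 1 h, 37 °C), PCR and Illumina NextSeq500 sequencing.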

The next assay has as its target T2, ELK1 (Homo sapiens, UniProt P19419 1-428).
T2 sequence: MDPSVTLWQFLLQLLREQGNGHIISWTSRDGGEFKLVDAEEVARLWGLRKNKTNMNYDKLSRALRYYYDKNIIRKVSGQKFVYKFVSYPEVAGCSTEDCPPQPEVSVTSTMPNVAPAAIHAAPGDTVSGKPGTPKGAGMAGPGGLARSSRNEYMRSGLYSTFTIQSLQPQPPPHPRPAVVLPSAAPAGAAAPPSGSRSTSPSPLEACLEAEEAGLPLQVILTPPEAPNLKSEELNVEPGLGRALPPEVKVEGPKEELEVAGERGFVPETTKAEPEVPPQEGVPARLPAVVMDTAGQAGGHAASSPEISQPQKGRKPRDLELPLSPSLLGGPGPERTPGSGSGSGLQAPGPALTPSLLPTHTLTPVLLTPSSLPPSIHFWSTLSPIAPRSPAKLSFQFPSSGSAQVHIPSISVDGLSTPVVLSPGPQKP
As to conditions: protein: recombinant; tags: N-terminal GST; dsDNA, one strand shown. In short, it runs like this: as §1

In another assay the target is T3, GABPA (Homo sapiens, UniProt Q06546 1-454).
T3 sequence: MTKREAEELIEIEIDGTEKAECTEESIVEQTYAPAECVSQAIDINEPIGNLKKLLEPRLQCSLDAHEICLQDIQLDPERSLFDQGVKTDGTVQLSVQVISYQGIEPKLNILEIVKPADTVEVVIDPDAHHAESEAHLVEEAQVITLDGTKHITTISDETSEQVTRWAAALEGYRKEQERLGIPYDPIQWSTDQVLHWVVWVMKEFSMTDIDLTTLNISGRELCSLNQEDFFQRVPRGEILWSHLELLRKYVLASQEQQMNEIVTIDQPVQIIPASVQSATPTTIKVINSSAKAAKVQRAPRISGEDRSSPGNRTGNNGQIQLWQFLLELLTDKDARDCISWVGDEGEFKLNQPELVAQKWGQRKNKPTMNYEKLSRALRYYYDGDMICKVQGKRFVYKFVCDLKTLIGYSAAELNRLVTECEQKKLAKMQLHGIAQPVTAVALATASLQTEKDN
To be noted: protein: recombinant; tags: N-terminal GST; dsDNA, one strand shown. In short, it runs like this:
as §1

The target in a further assay is T4, ERG (Homo sapiens, UniProt P11308 1-479).
T4 sequence: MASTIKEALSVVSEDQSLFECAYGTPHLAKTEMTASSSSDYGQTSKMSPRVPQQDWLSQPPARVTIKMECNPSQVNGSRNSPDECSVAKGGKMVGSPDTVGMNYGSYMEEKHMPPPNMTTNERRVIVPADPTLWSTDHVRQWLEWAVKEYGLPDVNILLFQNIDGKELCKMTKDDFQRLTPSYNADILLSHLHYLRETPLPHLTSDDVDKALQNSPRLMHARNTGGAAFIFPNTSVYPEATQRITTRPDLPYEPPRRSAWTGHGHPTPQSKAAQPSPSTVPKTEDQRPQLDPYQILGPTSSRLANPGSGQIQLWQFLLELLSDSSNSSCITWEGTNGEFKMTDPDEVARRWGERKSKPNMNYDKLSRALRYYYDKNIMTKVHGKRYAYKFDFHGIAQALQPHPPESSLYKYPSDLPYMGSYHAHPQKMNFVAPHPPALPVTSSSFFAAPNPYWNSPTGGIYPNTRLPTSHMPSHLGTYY
As to conditions: protein: recombinant; tags: N-terminal GST; dsDNA, one strand shown. In short, it runs like this: as §1

For a further assay, the target named is ELF1 (Homo sapiens, UniProt P32519 1-619). As to conditions: protein: recombinant; tags: N-terminal GST; dsDNA, one strand shown. In outline: as §1
The target in the next assay is T5, EHF (Homo sapiens, UniProt Q9NZC4 1-300).
T5 sequence: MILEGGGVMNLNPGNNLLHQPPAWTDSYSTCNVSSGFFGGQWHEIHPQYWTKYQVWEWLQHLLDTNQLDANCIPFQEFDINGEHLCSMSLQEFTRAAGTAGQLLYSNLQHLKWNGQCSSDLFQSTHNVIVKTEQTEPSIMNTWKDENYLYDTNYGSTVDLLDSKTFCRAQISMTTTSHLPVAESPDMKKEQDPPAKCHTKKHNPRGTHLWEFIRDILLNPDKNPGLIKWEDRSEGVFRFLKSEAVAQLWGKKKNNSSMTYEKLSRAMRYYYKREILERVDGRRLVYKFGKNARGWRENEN
To be noted: protein: recombinant; tags: N-terminal GST; dsDNA, one strand shown. In outline: as §1

The next assay has as its target SPI1 (Homo sapiens, UniProt P17947 1-270). To be noted: protein: recombinant; tags: N-terminal GST; dsDNA, one strand shown. In outline:
as §1

The target of another assay is SPIB (Homo sapiens, UniProt Q01892 1-262). To be noted: protein: recombinant; tags: N-terminal GST; dsDNA, one strand shown. In outline: as §1
The next assay addresses T6, ELK3 (Homo sapiens, UniProt P41970 1-407).
T6 sequence: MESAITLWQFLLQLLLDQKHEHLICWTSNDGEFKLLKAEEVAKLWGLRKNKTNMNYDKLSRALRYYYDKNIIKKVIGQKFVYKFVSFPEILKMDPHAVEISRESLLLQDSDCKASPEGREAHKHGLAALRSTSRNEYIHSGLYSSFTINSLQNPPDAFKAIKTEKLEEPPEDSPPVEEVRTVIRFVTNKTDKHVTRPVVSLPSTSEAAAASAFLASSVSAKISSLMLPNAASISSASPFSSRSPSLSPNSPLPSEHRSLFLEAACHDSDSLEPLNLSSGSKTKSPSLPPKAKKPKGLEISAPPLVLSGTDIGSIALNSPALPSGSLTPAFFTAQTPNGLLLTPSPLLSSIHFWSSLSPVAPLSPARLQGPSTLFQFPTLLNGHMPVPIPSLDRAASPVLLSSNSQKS
As to conditions: protein: recombinant; tags: N-terminal GST; dsDNA, one strand shown. In short, it runs like this:
as §1

Another assay addresses T7, FEV (Homo sapiens, UniProt Q99581 1-238).
T7 sequence: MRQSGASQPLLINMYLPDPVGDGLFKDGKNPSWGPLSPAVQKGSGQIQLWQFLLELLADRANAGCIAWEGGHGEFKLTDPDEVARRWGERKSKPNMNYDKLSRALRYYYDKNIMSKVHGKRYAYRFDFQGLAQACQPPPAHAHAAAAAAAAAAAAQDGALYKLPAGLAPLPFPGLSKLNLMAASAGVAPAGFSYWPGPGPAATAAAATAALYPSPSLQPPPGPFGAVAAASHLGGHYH
To be noted: protein: recombinant; tags: N-terminal GST; dsDNA, one strand shown. In outline:
as §1

In a further assay the target is ETV5 (Homo sapiens, UniProt P41161 1-510). As to conditions: protein: recombinant; tags: N-terminal GST; dsDNA, one strand shown. In short, it runs like this:
as §1

The target in the next assay is HSF1 (Homo sapiens, UniProt Q00613 1-529). As to conditions: protein: recombinant; tags: N-terminal GST; chain copies: 3; dsDNA, one strand shown. In short, it runs like this: as §1
Another assay has as its target ELF4 (Homo sapiens, UniProt Q99607 1-663). To be noted: protein: recombinant; tags: N-terminal GST; dsDNA, one strand shown. In outline: as §1
Another assay has as its target T8, ELK4 (Homo sapiens, UniProt P28324-2 1-405).
T8 sequence: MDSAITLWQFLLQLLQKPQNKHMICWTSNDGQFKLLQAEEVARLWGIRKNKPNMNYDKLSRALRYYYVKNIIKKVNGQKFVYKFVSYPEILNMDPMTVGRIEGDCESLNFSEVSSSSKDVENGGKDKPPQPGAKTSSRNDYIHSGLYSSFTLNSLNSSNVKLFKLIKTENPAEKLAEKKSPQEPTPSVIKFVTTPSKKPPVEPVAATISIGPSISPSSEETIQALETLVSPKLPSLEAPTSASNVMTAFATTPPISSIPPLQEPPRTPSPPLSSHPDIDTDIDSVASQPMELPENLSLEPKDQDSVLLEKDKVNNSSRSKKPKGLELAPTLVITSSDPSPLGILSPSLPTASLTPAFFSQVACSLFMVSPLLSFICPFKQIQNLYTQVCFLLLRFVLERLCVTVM
To be noted: protein: recombinant; tags: N-terminal GST; dsDNA, one strand shown. In outline:
as §1

A further assay deals with T9, ETV2 (Homo sapiens, UniProt O00321 1-342).
T9 sequence: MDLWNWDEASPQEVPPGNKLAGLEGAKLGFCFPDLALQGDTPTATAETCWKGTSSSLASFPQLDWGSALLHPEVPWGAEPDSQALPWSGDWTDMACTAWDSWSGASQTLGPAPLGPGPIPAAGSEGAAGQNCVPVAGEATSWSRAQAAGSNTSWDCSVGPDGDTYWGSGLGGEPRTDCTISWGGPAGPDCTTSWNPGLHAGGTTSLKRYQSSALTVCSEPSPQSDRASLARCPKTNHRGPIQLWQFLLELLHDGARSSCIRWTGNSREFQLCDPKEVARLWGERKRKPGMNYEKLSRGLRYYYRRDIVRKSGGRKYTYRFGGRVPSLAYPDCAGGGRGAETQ
To be noted: protein: recombinant; tags: N-terminal GST; dsDNA, one strand shown. In outline:
as §1

In another assay the target is T10, ELF3 (Homo sapiens, UniProt P78545 1-371).
T10 sequence: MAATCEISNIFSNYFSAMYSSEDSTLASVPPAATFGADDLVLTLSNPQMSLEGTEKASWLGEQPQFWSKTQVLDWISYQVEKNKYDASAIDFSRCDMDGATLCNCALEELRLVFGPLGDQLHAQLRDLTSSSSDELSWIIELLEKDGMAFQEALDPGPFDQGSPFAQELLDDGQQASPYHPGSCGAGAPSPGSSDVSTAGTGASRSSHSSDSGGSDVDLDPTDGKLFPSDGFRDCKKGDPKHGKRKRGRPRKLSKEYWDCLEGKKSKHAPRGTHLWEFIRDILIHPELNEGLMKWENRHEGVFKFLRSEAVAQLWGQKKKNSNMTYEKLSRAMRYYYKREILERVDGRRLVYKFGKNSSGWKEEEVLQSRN
To be noted: protein: recombinant; tags: N-terminal GST; dsDNA, one strand shown. In short, it runs like this: as §1

Another assay deals with CRX (Homo sapiens, UniProt O43186 1-299). To be noted: protein: recombinant; tags: N-terminal GST; dsDNA, one strand shown. In short, it runs like this: as §1
A further assay addresses ETV1 (Homo sapiens, UniProt P50549 1-477). To be noted: protein: recombinant; tags: N-terminal GST; dsDNA, one strand shown. In outline: as §1

CRX, sequence (O43186 whole entry): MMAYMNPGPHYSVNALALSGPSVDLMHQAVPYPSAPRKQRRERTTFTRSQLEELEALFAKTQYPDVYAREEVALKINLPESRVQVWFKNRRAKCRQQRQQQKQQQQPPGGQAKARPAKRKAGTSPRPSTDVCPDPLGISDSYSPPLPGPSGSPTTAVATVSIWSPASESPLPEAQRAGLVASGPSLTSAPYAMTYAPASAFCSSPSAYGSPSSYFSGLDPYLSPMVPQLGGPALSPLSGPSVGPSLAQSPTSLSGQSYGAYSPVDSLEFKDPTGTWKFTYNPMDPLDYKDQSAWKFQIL
HSF1, sequence (Q00613 whole entry): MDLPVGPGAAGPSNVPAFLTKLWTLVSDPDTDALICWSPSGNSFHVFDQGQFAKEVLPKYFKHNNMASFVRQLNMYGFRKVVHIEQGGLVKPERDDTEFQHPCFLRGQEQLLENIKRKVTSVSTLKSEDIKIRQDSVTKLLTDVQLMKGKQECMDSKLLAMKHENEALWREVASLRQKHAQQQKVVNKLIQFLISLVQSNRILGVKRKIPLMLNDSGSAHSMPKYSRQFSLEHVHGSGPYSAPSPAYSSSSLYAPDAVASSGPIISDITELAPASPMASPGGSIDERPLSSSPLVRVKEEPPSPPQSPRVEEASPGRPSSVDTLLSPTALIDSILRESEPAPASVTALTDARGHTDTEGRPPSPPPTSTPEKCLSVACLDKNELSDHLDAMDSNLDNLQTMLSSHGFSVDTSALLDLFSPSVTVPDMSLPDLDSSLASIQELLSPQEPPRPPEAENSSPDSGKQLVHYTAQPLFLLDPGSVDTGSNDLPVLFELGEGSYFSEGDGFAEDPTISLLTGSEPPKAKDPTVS
ETV1, sequence (P50549 whole entry): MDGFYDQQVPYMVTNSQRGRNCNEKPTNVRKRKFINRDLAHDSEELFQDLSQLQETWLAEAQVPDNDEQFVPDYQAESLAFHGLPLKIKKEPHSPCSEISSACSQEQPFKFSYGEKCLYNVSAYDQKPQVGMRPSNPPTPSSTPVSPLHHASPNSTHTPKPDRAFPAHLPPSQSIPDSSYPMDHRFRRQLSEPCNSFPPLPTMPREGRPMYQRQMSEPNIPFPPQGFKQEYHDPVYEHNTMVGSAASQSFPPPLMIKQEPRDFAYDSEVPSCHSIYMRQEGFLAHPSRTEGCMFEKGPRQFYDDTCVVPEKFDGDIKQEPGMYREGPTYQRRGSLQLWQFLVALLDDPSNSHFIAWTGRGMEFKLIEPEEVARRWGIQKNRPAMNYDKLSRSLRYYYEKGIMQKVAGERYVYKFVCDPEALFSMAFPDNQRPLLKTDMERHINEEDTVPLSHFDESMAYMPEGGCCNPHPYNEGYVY
ELF1, sequence (P32519 whole entry): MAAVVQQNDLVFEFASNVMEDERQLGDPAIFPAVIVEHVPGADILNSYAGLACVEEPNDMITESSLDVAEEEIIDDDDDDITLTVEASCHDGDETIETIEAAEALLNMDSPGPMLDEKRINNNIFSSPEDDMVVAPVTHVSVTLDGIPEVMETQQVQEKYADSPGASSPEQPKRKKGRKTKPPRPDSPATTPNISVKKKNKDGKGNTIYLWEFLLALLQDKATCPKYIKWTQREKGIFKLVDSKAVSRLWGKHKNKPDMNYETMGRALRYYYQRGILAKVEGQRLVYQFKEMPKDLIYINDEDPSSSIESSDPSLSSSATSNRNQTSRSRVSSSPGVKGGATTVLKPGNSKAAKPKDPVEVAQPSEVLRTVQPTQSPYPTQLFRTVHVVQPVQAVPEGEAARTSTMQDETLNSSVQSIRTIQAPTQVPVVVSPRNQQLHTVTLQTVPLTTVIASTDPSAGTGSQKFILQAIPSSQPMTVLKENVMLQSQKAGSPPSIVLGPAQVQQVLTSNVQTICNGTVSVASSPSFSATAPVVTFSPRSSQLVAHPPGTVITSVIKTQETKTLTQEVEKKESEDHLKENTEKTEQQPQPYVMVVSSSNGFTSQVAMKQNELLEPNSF
SPIB, sequence (Q01892 whole entry): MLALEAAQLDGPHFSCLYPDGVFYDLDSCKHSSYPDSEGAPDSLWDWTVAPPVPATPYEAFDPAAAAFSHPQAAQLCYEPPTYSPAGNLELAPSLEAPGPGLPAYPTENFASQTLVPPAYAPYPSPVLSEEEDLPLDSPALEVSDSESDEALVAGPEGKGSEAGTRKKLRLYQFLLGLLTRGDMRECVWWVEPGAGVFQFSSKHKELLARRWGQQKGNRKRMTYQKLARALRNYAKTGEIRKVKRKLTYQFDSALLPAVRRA
ELF4, sequence (Q99607 whole entry): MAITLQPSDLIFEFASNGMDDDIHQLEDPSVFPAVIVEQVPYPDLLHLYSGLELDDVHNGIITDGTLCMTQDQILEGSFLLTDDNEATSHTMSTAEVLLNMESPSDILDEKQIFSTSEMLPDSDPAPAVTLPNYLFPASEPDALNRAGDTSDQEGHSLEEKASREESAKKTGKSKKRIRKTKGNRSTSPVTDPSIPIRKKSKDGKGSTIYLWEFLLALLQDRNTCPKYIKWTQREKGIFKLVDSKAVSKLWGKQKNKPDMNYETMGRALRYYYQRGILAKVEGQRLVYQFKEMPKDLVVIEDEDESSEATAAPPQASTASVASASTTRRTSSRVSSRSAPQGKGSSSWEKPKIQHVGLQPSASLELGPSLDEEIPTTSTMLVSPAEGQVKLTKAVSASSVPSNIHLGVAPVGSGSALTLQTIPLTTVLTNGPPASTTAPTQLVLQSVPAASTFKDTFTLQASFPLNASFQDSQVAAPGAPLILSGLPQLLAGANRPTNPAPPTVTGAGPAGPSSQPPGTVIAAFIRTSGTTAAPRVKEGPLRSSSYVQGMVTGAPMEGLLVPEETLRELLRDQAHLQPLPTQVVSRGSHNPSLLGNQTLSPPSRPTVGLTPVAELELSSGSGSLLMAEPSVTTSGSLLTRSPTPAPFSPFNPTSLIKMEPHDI
ETV5, sequence (P41161 whole entry): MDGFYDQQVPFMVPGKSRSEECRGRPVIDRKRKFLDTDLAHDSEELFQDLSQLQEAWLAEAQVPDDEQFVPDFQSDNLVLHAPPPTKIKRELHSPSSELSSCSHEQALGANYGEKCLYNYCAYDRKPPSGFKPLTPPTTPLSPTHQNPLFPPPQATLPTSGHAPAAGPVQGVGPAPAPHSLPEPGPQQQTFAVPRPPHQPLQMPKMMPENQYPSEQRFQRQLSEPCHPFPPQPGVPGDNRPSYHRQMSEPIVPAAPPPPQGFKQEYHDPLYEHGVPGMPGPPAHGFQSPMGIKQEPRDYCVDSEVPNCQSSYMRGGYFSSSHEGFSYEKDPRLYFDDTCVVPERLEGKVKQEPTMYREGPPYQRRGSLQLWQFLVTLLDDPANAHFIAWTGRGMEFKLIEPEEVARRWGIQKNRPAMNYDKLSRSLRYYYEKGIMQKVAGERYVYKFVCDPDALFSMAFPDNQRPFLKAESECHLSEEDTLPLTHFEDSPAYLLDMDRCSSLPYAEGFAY

For GTTTAC, the binding signal in the assay with FLI1 is 1.21 fold enrichment (6-mer frequency, TF over GST control); with ELK1, 1.13 fold enrichment (6-mer frequency, TF over GST control); with GABPA, 1.19 fold enrichment (6-mer frequency, TF over GST control); in the assay with ERG, 1.12 fold enrichment (6-mer frequency, TF over GST control); in the assay with ELF1 it was 1.08 fold enrichment (6-mer frequency, TF over GST control); with EHF it was 1.14 fold enrichment (6-mer frequency, TF over GST control). Besides, the binding signal was 1.13 fold enrichment (6-mer frequency, TF over GST control) with SPI1; 1.09 fold enrichment (6-mer frequency, TF over GST control) with SPIB; 1.03 fold enrichment (6-mer frequency, TF over GST control) with ELK3; 1.11 fold enrichment (6-mer frequency, TF over GST control) with FEV; 1.1 fold enrichment (6-mer frequency, TF over GST control) with ETV5; 1 fold enrichment (6-mer frequency, TF over GST control) in the assay with HSF1. In addition, the binding signal is 1.12 fold enrichment (6-mer frequency, TF over GST control) with ELF4; 1.32 fold enrichment (6-mer frequency, TF over GST control) with ELK4; 1.11 fold enrichment (6-mer frequency, TF over GST control) with ETV2; 1.28 fold enrichment (6-mer frequency, TF over GST control) with ELF3; 1.01 fold enrichment (6-mer frequency, TF over GST control) in the assay with CRX; 1.17 fold enrichment (6-mer frequency, TF over GST control) in the assay with ETV1.

Values taken from article PMC7862700, “An all-to-all approach to the identification of sequence-specific readers for epigenetic DNA modifications on cytosine”.
